Reference: the supplement of paper PMC12636033
± gives the standard deviation of the averaged measurements. The full ranking holds about 33,000 sequences; the median of “E-score (rank enrichment, -0.5 to 0.5)” is about -0.0028, and the highest 2% start at about 0.23. This excerpt belongs to a sample that is enriched for the highest values.

Test system: 2Sb-muMax20 (muMax20 with two 1,3-bis(methyl)benzene Cys staples, A13C/A17C and Q88C/A92C, C-terminal Lys)
Assay: PBM 8-mer E-score (E-score (rank enrichment, -0.5 to 0.5)); higher = stronger preferential binding
Procedure: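 Protein binding microarray (universal PBM chip covering all 10-mers in fixed probe flanks) with chemically synthesized human Max(13-93) bHLH-LZ analogs (not full-length Max) bearing noncanonical residues (hArg, Tha, Aib, Nle at 65) and aromatic Cys staples. Read-out per 8-mer (and its reverse complement): E-score (rank-based enrichment, -0.5 to 0.5) and Z-score of median probe intensity.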

CGCCTTCC and ACCGCCGG are within error of each other in “PBM 8-mer E-score” value: -0.134 ± 0.085 for the first, -0.212 ± 0.076 for the second.

First: ATGGCTAC
Second: CACCTCAA
The “PBM 8-mer E-score” value of the first is higher: 0.106 ± 0.049 for the first, -0.0623 ± 0.06 for the second.

Compared with CCTCAGCC, AGGGTCCC is lower in “PBM 8-mer E-score” value: -0.0948 ± 0.096 for the first, -0.337 ± 0.0037 for the second.

Compared with TTAGCAAA, GCCCCTCA is lower in “PBM 8-mer E-score” value: 0.1884 ± 0.00076 for the first, -0.0171 ± 0.064 for the second.

First: TACCCTCA
Second: TCCCCTCA
The “PBM 8-mer E-score” value of the first is lower: 0.0472 ± 0.026 for the first, 0.247 ± 0.0079 for the second.

ACCCCTCA and GCCCCTCC are within error of each other in “PBM 8-mer E-score” value: 0.307 ± 0.0085 for the first, 0.274 ± 0.099 for the second.

GCCCCCCC and CGCCCTCC are within error of each other in “PBM 8-mer E-score” value: -0.18 ± 0.13 for the first, 0.0189 ± 0.097 for the second.

CCCCCTCA and ACCCCTCG are within error of each other in “PBM 8-mer E-score” value: 0.0422 ± 0.049 for the first, 0.0393 ± 0.084 for the second.

ACTTCAGA and CAGCTCCG are within error of each other in “PBM 8-mer E-score” value: -0.161 ± 0.095 for the first, -0.19 ± 0.065 for the second.

First: ATATGGAA
Second: TGGTGTAA
The “PBM 8-mer E-score” value of the first is lower: 0.0497 ± 0.036 for the first, 0.249 ± 0.037 for the second.

Compared with CGGTGTAA, GGGTGTAA is higher in “PBM 8-mer E-score” value: -0.0426 ± 0.082 for the first, 0.0984 ± 0.049 for the second.

Going from TCCGGGAA to AAAACGAG, the “PBM 8-mer E-score” value rises from -0.184 ± 0.07 to -0.00059 ± 0.034.

CGTATACA and GGTATACA are within error of each other in “PBM 8-mer E-score” value: 0.0906 ± 0.018 for the first, 0.105 ± 0.011 for the second.

Compared with CGTATACG, AGTATACA is lower in “PBM 8-mer E-score” value: 0.341 ± 0.027 for the first, 0.135 ± 0.025 for the second.

First: CGTATACC
Second: TGTATACA
The “PBM 8-mer E-score” value of the first is lower: -0.123 ± 0.0037 for the first, 0.259 ± 0.05 for the second.

Going from CAGCAGGC to CCCCTCCG, the “PBM 8-mer E-score” value rises from -0.139 ± 0.04 to 0.00173 ± 0.08.

CCCCTCCC and CCCTCCCC are within error of each other in “PBM 8-mer E-score” value: 0.297 ± 0.13 for the first, 0.157 ± 0.25 for the second.

Going from ACCCTCCC to ACCCTCCA, the “PBM 8-mer E-score” value falls from 0.289 ± 0.04 to 0.0708 ± 0.031.

ACCCTCCT and CGGGTTAA are within error of each other in “PBM 8-mer E-score” value: -0.0718 ± 0.019 for the first, -0.0694 ± 0.12 for the second.

First: ACAGGTCT
Second: GGCAATAC
The “PBM 8-mer E-score” value of the first is lower: -0.101 ± 0.015 for the first, -0.0237 ± 0.039 for the second.

ACGCGGCA and AGAGCAAA are within error of each other in “PBM 8-mer E-score” value: -0.1504 ± 0.0011 for the first, -0.124 ± 0.036 for the second.

First: AGCGTATG
Second: CGGATTTA
The “PBM 8-mer E-score” value of the first is higher: 0.0491 ± 0.018 for the first, -0.0345 ± 0.005 for the second.

Compared with GCACGGTA, TAACGTAA is higher in “PBM 8-mer E-score” value: -0.226 ± 0.0061 for the first, -0.00578 ± 0.0029 for the second.

ATAACGTA and ATAACTTA are within error of each other in “PBM 8-mer E-score” value: 0.16 ± 0.052 for the first, 0.0822 ± 0.028 for the second.

Going from ATAACGTC to ATAACTTG, the “PBM 8-mer E-score” value rises from 0.0413 ± 0.0089 to 0.253 ± 0.032.

Compared with ATAACTTC, ATAACGTG is higher in “PBM 8-mer E-score” value: 0.1632 ± 0.00065 for the first, 0.277 ± 0.022 for the second.

Going from TTCAGGAA to CCAAGAAC, the “PBM 8-mer E-score” value rises from -0.0598 ± 0.038 to 0.098 ± 0.03.

CGTCCCTC and ATTACAGA are within error of each other in “PBM 8-mer E-score” value: -0.107 ± 0.023 for the first, -0.121 ± 0.03 for the second.

Compared with ATTACAGG, ATTACAGC is lower in “PBM 8-mer E-score” value: 0.286 ± 0.0044 for the first, 0.0657 ± 0.05 for the second.

Going from ATTACACG to ATTACACC, the “PBM 8-mer E-score” value rises from 0.0209 ± 0.026 to 0.254 ± 0.06.

Going from CTTACACC to ACGAGGGG, the “PBM 8-mer E-score” value rises from -0.035 ± 0.078 to 0.0607 ± 0.017.

CAAAGGAA and GAGGATGA are within error of each other in “PBM 8-mer E-score” value: 0.047 ± 0.054 for the first, 0.0986 ± 0.081 for the second.

Going from AAAAACGA to ATAAACGC, the “PBM 8-mer E-score” value falls from 0.256 ± 0.03 to -0.0771 ± 0.058.

GTAAACGA and GAAAACGA are within error of each other in “PBM 8-mer E-score” value: -0.00855 ± 0.0052 for the first, -0.0116 ± 0.016 for the second.

First: ATAAACGA
Second: CAAAACGA
The “PBM 8-mer E-score” value of the first is higher: 0.233 ± 0.029 for the first, 0.103 ± 0.0049 for the second.

CCGGTATC and AAGTCAGC are within error of each other in “PBM 8-mer E-score” value: -0.171 ± 0.092 for the first, -0.0311 ± 0.05 for the second.

Compared with AAGGCTAC, AGCGAAAA is higher in “PBM 8-mer E-score” value: -0.168 ± 0.021 for the first, 0.212 ± 0.006 for the second.

Going from TCACACCA to CGGATGTA, the “PBM 8-mer E-score” value falls from 0.0297 ± 0.027 to -0.172 ± 0.005.

AGATTTTG and CCTGTTAA are within error of each other in “PBM 8-mer E-score” value: 0.0113 ± 0.012 for the first, 0.0396 ± 0.043 for the second.

Going from CCTGTTAG to CCTGTTAC, the “PBM 8-mer E-score” value rises from -0.0682 ± 0.013 to 0.274 ± 0.049.

First: ACCGGCTA
Second: ACAAGAAC
The “PBM 8-mer E-score” value of the first is lower: -0.152 ± 0.016 for the first, 0.152 ± 0.045 for the second.

Going from CATTCTTC to GTGTAGTA, the “PBM 8-mer E-score” value rises from 0.0315 ± 0.021 to 0.125 ± 0.052.

First: ATGTAGTA
Second: ATGTAGAG
The “PBM 8-mer E-score” value of the first is higher: 0.268 ± 0.012 for the first, 0.0764 ± 0.027 for the second.
